PubChem BioAssay (NCI)
Compounds without any hit were thinned out: in the full panel of roughly 79,000, 15% have a hit. Values without a mark were called inactive. The source made the active and inactive calls. Cut-off read from the data, not from the text of the source: active = growth inhibition above about 70%; inactive = the rest.

Experiments:
[1] = NCI Yeast Anticancer Drug Screen. Data for the wt1 strain (AID 149);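 note: 0% = growth of vehicle-treated wt1 cultures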; conditions: S. cerevisiae wt1 strain (SPY 50644) growth inhibition, hits give high values
Method in brief: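 Vehicle-normalised growth inhibition; strain wt1; compound exposure.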

[2] = NCI Yeast Anticancer Drug Screen. Data for the rad50EPP+ strain (AID 151);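 note: 0% = growth of vehicle-treated control cultures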; conditions: S. cerevisiae rad50 mutant strain, hits give high values
Method in brief: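 One strain with a rad50 alteration (rad50EPP+) was compound-treated, its growth then compared to that of vehicle controls.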

[3] = NCI Yeast Anticancer Drug Screen. Data for the mgt1 strain (AID 153); conditions: S. cerevisiae mgt1 mutant growth inhibition, hits give high values
Method in brief: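 After exposure of the mgt1 yeast mutant to compound, growth was measured and reported as inhibition compared with vehicle controls.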

[4] = NCI Yeast Anticancer Drug Screen. Data for the rad50 strain (AID 155);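 note: 0% = growth of vehicle-only cultures of the same strain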; conditions: S. cerevisiae rad50 strain growth inhibition, hits give high values
Method in brief: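 A DNA repair-deficient yeast mutant serves as the test organism; compound-induced growth inhibition is calculated against vehicle-treated cells.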

[5] = NCI Yeast Anticancer Drug Screen. Data for the mec2-1 strain (AID 157); conditions: S. cerevisiae mec2-1 strain, hits give high values
Method in brief: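 Test agents were screened against the mec2-1 yeast strain, with defined DNA repair or cell cycle alteration. Growth was scored as inhibition against vehicle-only controls.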

[6] = NCI Yeast Anticancer Drug Screen. Data for the rad14 strain (AID 159);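 note: 0% = growth of vehicle-treated control cultures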; conditions: S. cerevisiae rad14 strain growth inhibition, hits give high values
Method in brief: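 Vehicle-treated cultures served as the baseline for growth inhibition of a DNA repair-mutant yeast strain exposed to each compound.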

[7] = NCI Yeast Anticancer Drug Screen. Data for the sgs1 mgt1 strain (AID 161);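 note: 0% = growth of cultures given vehicle only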; conditions: S. cerevisiae sgs1 mgt1 strain, hits give high values
Method in brief: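 Mutant yeast exposed to compound; growth scored against vehicle-only wells.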

[8] = NCI Yeast Anticancer Drug Screen. Data for the cln2 rad14 strain (AID 165);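 note: 0% = growth equal to vehicle treated cultures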; conditions: S. cerevisiae cln2 rad14 strain, hits give high values
Method in brief: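 Growth of compound-exposed yeast (cln2 rad14 genotype) measured and expressed as inhibition relative to vehicle.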

[9] = NCI Yeast Anticancer Drug Screen. Data for the bub3 strain (AID 167); conditions: S. cerevisiae bub3 mutant strain, hits give high values
Method in brief: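 Inhibition values come from growth of compound-treated mutant yeast normalised to vehicle-treated controls.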

[10] = NCI Yeast Anticancer Drug Screen. Data for the mlh1 strain (AID 171);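 note: 0% = growth of vehicle-treated control cultures of the same strain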; conditions: S. cerevisiae mlh1 strain growth inhibition, hits give high values
Method in brief: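 Here the genetically defined yeast mutant is grown with each compound, and the extent to which its growth falls below that of vehicle-exposed cells is reported.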

[11] = NCI Yeast Anticancer Drug Screen. Data for the sgs1 strain (AID 173);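 note: 0% = growth of vehicle-only control cultures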; conditions: S. cerevisiae sgs1 mutant, hits give high values
Method in brief: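 Relative growth inhibition, referenced to vehicle, was determined in a yeast strain with a defined alteration affecting DNA damage repair or cell cycle control after compound exposure.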

[12] = NCI Yeast Anticancer Drug Screen. Data for the mlh1 rad18 strain (AID 175); conditions: S. cerevisiae mlh1 rad18 strain growth inhibition, hits give high values
Method in brief: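 In this whole-cell yeast screen, a strain with altered DNA damage repair is challenged with compound, and its growth is measured against matched vehicle-treated controls.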

[13] = NCI Yeast Anticancer Drug Screen. Data for the rad18 strain (AID 177); conditions: S. cerevisiae rad18 mutant growth inhibition, hits give high values
Method in brief: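 Screen uses a yeast strain with a defined lesion in DNA damage repair; compound effect is read as loss of growth compared to untreated vehicle cultures.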

[14] = NCI Yeast Anticancer Drug Screen. Data for the CLN2oe strain (AID 163);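 note: 0% = growth of vehicle-only control cultures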; conditions: S. cerevisiae CLN2oe strain, hits give high values
Method in brief: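 Here, growth inhibition in a cell-cycle-altered yeast strain after compound exposure was quantified against vehicle control growth.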

[15] = NCI Yeast Anticancer Drug Screen. Data for the wt2 strain (AID 169);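 note: 0% = growth of vehicle-treated yeast cultures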; conditions: S. cerevisiae wt2 strain growth inhibition, hits give high values
Method in brief: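 Genetically defined yeast strains from a DNA-repair/cell-cycle panel were used. Compound-exposed yeast growth was measured, and the inhibition was calculated relative to vehicle treatment.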

[16] = at 5.0 µM (retest, dose inferred, filed as 0.5)
[17] = at 50.0 µM (retest, dose inferred, filed as 5.0)

**Q.** What does the source list for `O=C1C(=O)N(c2ccccc2)[C@@]2(c3ccccc3)C(=Nc3ccccc3)OC(c3ccccc3)=C12`?
**A.** growth inhibition ([1]; at 1.2 µM): -2%; growth inhibition ([1]; at 3.7 µM): -1%; growth inhibition ([1]; at 11.0 µM): -1%; growth inhibition ([1]; at 33.0 µM): 2%; growth inhibition ([1]; at 100.0 µM): 31%; growth inhibition ([2]; at 1.2 µM): -3%; growth inhibition ([2]; at 3.7 µM): -1%; growth inhibition ([2]; at 11.0 µM): 2%; growth inhibition ([2]; at 33.0 µM): 31%; growth inhibition ([2]; at 100.0 µM): 84% (active); growth inhibition ([3]; at 1.2 µM): -3%; growth inhibition ([3]; at 3.7 µM): -1%; growth inhibition ([3]; at 11.0 µM): 80% (active); growth inhibition ([3]; at 33.0 µM): 94% (active); growth inhibition ([3]; at 100.0 µM): 97% (active); growth inhibition ([4]; at 1.2 µM): -1%; growth inhibition ([4]; at 3.7 µM): -2%; growth inhibition [4, 16]: 0%; growth inhibition ([4]; at 11.0 µM): 0%; growth inhibition ([4]; at 33.0 µM): 3%; growth inhibition [4, 17]: 4%; growth inhibition ([4]; at 50.0 µM): 21.6%; growth inhibition ([4]; at 100.0 µM): 36%; growth inhibition ([5]; at 1.2 µM): -2%; growth inhibition ([5]; at 3.7 µM): -1%; growth inhibition [5, 16]: -30%; growth inhibition ([5]; at 11.0 µM): 0%; growth inhibition ([5]; at 33.0 µM): 6%; growth inhibition [5, 17]: 45%; growth inhibition ([5]; at 50.0 µM): 10.5%; growth inhibition ([5]; at 100.0 µM): 41%; growth inhibition ([6]; at 1.2 µM): -1%; growth inhibition ([6]; at 3.7 µM): 1%; growth inhibition ([6]; at 11.0 µM): 3%; growth inhibition ([6]; at 33.0 µM): 8%; growth inhibition ([6]; at 100.0 µM): 57%; growth inhibition [7, 16]: 49%; growth inhibition [7, 17]: 96% (active); growth inhibition ([7]; at 50.0 µM): 52%; growth inhibition [8, 16]: -1%; growth inhibition [8, 17]: 21%; growth inhibition ([8]; at 50.0 µM): 32.9%; growth inhibition ([9]; at 1.2 µM): -1%; growth inhibition ([9]; at 3.7 µM): -6%; growth inhibition [9, 16]: -5%; growth inhibition ([9]; at 11.0 µM): -5%; growth inhibition ([9]; at 33.0 µM): -5%; growth inhibition [9, 17]: 9%; growth inhibition ([9]; at 50.0 µM): 4.75%; growth inhibition ([9]; at 100.0 µM): 20%; growth inhibition ([10]; at 1.2 µM): -3%; growth inhibition ([10]; at 3.7 µM): -4%; growth inhibition ([10]; at 11.0 µM): 62%; growth inhibition ([10]; at 33.0 µM): 93% (active); growth inhibition ([10]; at 100.0 µM): 95% (active); growth inhibition ([11]; at 1.2 µM): -3%; growth inhibition ([11]; at 3.7 µM): 2%; growth inhibition ([11]; at 11.0 µM): 74% (active); growth inhibition ([11]; at 33.0 µM): 93% (active); growth inhibition ([11]; at 100.0 µM): 96% (active); growth inhibition [12, 16]: 1%; growth inhibition [12, 17]: -8%; growth inhibition ([12]; at 50.0 µM): 40.1%; growth inhibition ([13]; at 1.2 µM): -3%; growth inhibition ([13]; at 3.7 µM): 0%; growth inhibition ([13]; at 11.0 µM): 2%; growth inhibition ([13]; at 33.0 µM): 4%; growth inhibition ([13]; at 100.0 µM): 30%

**Q.** What does the source list for `CCOC(=O)/C(=C/c1cccc(Cl)c1)N(CC)CC`?
**A.** growth inhibition ([1]; at 1.2 µM): 8%; growth inhibition ([1]; at 3.7 µM): 13%; growth inhibition ([1]; at 11.0 µM): 22%; growth inhibition ([1]; at 33.0 µM): 43%; growth inhibition ([1]; at 100.0 µM): 96% (active); growth inhibition ([2]; at 1.2 µM): 37%; growth inhibition ([2]; at 3.7 µM): 29%; growth inhibition ([2]; at 11.0 µM): 34%; growth inhibition ([2]; at 33.0 µM): 45%; growth inhibition ([2]; at 100.0 µM): 57%; growth inhibition ([3]; at 1.2 µM): 8%; growth inhibition ([3]; at 3.7 µM): 9%; growth inhibition ([3]; at 11.0 µM): 27%; growth inhibition ([3]; at 33.0 µM): 51%; growth inhibition ([3]; at 100.0 µM): 93% (active); growth inhibition ([4]; at 1.2 µM): -1%; growth inhibition ([4]; at 3.7 µM): 5%; growth inhibition [4, 16]: 17%; growth inhibition ([4]; at 11.0 µM): 6%; growth inhibition ([4]; at 33.0 µM): 39%; growth inhibition [4, 17]: 75% (active); growth inhibition ([4]; at 50.0 µM): 77.4% (active); growth inhibition ([4]; at 100.0 µM): 95% (active); growth inhibition ([5]; at 1.2 µM): 6%; growth inhibition ([5]; at 3.7 µM): 2%; growth inhibition [5, 16]: -22%; growth inhibition ([5]; at 11.0 µM): 7%; growth inhibition ([5]; at 33.0 µM): 46%; growth inhibition [5, 17]: 86% (active); growth inhibition ([5]; at 50.0 µM): 78.5% (active); growth inhibition ([5]; at 100.0 µM): 95% (active); growth inhibition ([6]; at 1.2 µM): -12%; growth inhibition ([6]; at 3.7 µM): 10%; growth inhibition ([6]; at 11.0 µM): 12%; growth inhibition ([6]; at 33.0 µM): 46%; growth inhibition ([6]; at 100.0 µM): 93% (active); growth inhibition [7, 16]: 10%; growth inhibition [7, 17]: 90% (active); growth inhibition ([7]; at 50.0 µM): 83% (active); growth inhibition ([14]; at 1.2 µM): 8%; growth inhibition ([14]; at 3.7 µM): -9%; growth inhibition ([14]; at 11.0 µM): 20%; growth inhibition ([14]; at 33.0 µM): 45%; growth inhibition ([14]; at 100.0 µM): 96% (active); growth inhibition [8, 16]: 43%; growth inhibition [8, 17]: 94% (active); growth inhibition ([8]; at 50.0 µM): 87.5% (active); growth inhibition ([9]; at 1.2 µM): 30%; growth inhibition ([9]; at 3.7 µM): 18%; growth inhibition [9, 16]: 17%; growth inhibition ([9]; at 11.0 µM): 24%; growth inhibition ([9]; at 33.0 µM): 55%; growth inhibition [9, 17]: 90% (active); growth inhibition ([9]; at 50.0 µM): 83.5% (active); growth inhibition ([9]; at 100.0 µM): 96% (active); growth inhibition ([15]; at 1.2 µM): 5%; growth inhibition ([15]; at 3.7 µM): 11%; growth inhibition ([15]; at 11.0 µM): 13%; growth inhibition ([15]; at 33.0 µM): 40%; growth inhibition ([15]; at 100.0 µM): 97% (active); growth inhibition ([10]; at 1.2 µM): 18%; growth inhibition ([10]; at 3.7 µM): 13%; growth inhibition ([10]; at 11.0 µM): 7%; growth inhibition ([10]; at 33.0 µM): 48%; growth inhibition ([10]; at 100.0 µM): 91% (active); growth inhibition [12, 16]: -9%; growth inhibition [12, 17]: 83% (active); growth inhibition ([12]; at 50.0 µM): 78.2% (active); growth inhibition ([13]; at 1.2 µM): 13%; growth inhibition ([13]; at 3.7 µM): 14%; growth inhibition ([13]; at 11.0 µM): 17%; growth inhibition ([13]; at 33.0 µM): 35%; growth inhibition ([13]; at 100.0 µM): 95% (active)
